Only some compounds are listed: those with a hit (about 2.8% of all), similar ones and a draw of the others.
WRN helicase inh: qHTS for Inhibitors of WRN Helicase; Bifunctional 3'-5' exonuclease/ATP-dependent helicase WRN (Homo sapiens), Q14191; WRN helicase unwinding, fluorescent forked duplex, kinetic; Potency, µM (top dose mostly 114 µM), without a hit: at the highest dose activity change, negative = inhibition, usual class: inhibitors; actives 0.46% (n = 360,000); AID 651768, 2012; also: potency is read from the fitted curve at half-maximal effect; % is scaled to controls: 0 for no effect and ±100 for the full control effect; nearly all actives have a fitted effect of over 55% in size
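Screening of the MLSMR collection measured strand separation of a quenched forked DNA duplex (100 nM) by 20 nM WRN with 2 mM ATP, all final. Compounds were preincubated with enzyme 15 min at room temperature.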
Pol iota inh: qHTS for Inhibitors of Polymerase Iota; Pol iota fluorescent replication assay, 10 min; Potency, µM (doses to about 115 µM), for inactives: at the top dose activity, negative = inhibition, hits mostly inhibitors; actives 1% (n = 390,000); also: potency is read from the fitted curve at half-maximal effect
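Pol iota at 10 nM preincubated 15 min with compounds at room temperature; reaction started with fluorescent substrate, 50 nM final. Fluorescence read kinetically at 0 and 10 min; buffer-only wells as negative control.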
PI5P4Ka inh: qHTS for Inhibitors of phosphatidylinositol 5-phosphate 4-kinase (PI5P4K); Phosphatidylinositol 5-phosphate 4-kinase type-2 alpha (Homo sapiens), P48426; PI5P4Kalpha enzyme, ADP-Glo luminescence, 60 min; hits give low values; max response, %; actives 1.2% (n = 330,000); active = max response of -50% or lower; inconclusive = between -30% and -50%; inactive = -30% or higher; also: value at the top dose of about 77 µM; % is scaled to controls: 0 for no effect and ±100 for the full control effect
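Single end-point luminescence (ADP-Glo) quantified ADP from PI5P4Kalpha turnover; ATP 5 microM final, 1 h at RT, 0.1% CHAPS and 0.28 mM EGTA in HEPES pH 7.4.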
POLK inh: qHTS for Inhibitors of Polymerase Kappa; actives 0.53% (n = 400,000); purified Pol kappa, fluorescent DNA synthesis assay, 10 min; Potency, µM (top dose mostly 107 µM), inactives show top-dose activity, negative = inhibition, hits mostly inhibitors; also: potency is read from the fitted curve at half-maximal effect; % is scaled to controls: 0 for no effect and ±100 for the full control effect
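Pol kappa 10 nM + cpd, 15 min RT; start w/ substrate 50 nM final; fluorescence kinetic read, 0 and 10 min. Neg ctrl: buffer, no enzyme.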
POLH inh: qHTS for Inhibitors of Polymerase Eta; Potency, µM (titrated, usually from 114 µM), for the others: top-dose activity change, negative = inhibition, hits mostly inhibitors; AID 588591, 2011; actives 1.2% (n = 390,000); DNA polymerase eta (Homo sapiens), Q9Y253; recombinant Pol eta, fluorescent DNA replication assay; also: potency is read from the fitted curve at half-maximal effect; % is scaled to controls: 0 for no effect and ±100 for the full control effect
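Pol eta at 10 nM preincubated with compounds 15 min at room temperature; reaction started with fluorescent substrate (50 nM final) and read kinetically at 0 and 10 min.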
Pol beta inh-1: qHTS Assay for Inhibitors of DNA Polymerase Beta. AID 485314, 2010. Potency, µM (highest dose often 114 µM), without a hit: at the highest dose activity change, negative = inhibition, actives largely listed as inhibitors. actives 1.3% (n = 340,000). P06746. Pol beta primer extension/strand displacement, fluorescence kinetic; also: potency is read from the fitted curve at half-maximal effect; % is scaled to controls: 0 for no effect and ±100 for the full control effect
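Curves were derived by four-parameter Hill fits of normalized qHTS data. The kinetic fluorescent primer-extension read was taken at 0 and 10 min after 50 nM substrate, following a 15 min room-temperature preincubation of 10 nM enzyme with compounds.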
Pol beta inh-2: Inhibitors of DNA Polymerase Beta: Hit validation; shares compounds with Pol beta inh-1; Pol beta primer extension/strand displacement, fluorescence kinetic; Potency, µM, actives largely listed as inhibitors; actives 87% (n = 250); calls by dose curve; also: potency is read from the fitted curve at half-maximal effect
Klenow inh: Inhibitors of DNA Polymerase Beta: Hit Validation in Klenow Fragment Assay; shares compounds with Pol beta inh-1; Klenow exo- polymerase counter-screen, fluorescent DNA substrate; activity change, negative = inhibition, % at 57.1 µM; 250 tested, under 10 active
HIV RT counter: Inhibitors of DNA Polymerase Beta: Hit Validation in HIV-RT Assay | shares compounds with Pol beta inh-1 | HIV-1 RT polymerase activity, counter-screen | activity % (negative = inhibition, positive = activation), % at 57.1 µM | 250 tested, under 10 active | AID 540301, 2011
POLB valid: Inhibitors of DNA Polymerase Beta: Hit Validation in Radiolabeled Extension Assay | inhibition, % at 10 µM | shares compounds with Pol beta inh-1 | actives 91% (n = 110) | radiolabeled primer extension gel assay, phosphorimager;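 active = inhibition at 10 µM of 30% or more; inconclusive = no clear call, values can overlap the other calls; inactive = inhibition at 10 µM under 30%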
* = called active by the depositor; ? = inconclusive; nt = no result given; ! = repeats disagree; [ ] = another dose, or the depositor's remark. Unless noted, calls follow the shape of the dose curve; as a rule, active = well fitted curve in the direction sought with a large enough effect; inconclusive = small, poorly fitted or top-dose-only effect, or another doubt; inactive = no such curve, though single readings can be large; an effect the other way counts as inactive or inconclusive.

SMILES	WRN helicase inh	Pol iota inh	PI5P4Ka inh	POLK inh	POLH inh	Pol beta inh-1	Pol beta inh-2	Klenow inh	HIV RT counter	others
CCOC(=O)C1=C(C)N=c2s/c(=C/c3ccc(OCC(=O)O)cc3)c(=O)n2C1c1ccc(SC)cc1 (stereo unspecified)	nt	nt	nt	nt	nt	4.5µM*	7.9*	4	0
O=C(Nc1nc2ccc(F)cc2s1)C1CCN(S(=O)(=O)c2cc([N+](=O)[O-])ccc2Cl)CC1	-24%	?	?	-19%	?	8.9µM*	28*	-26	-4	POLB valid=100*
Cc1cc2[nH]c(=O)c(=O)[nH]c2cc1S(=O)(=O)N1CCN(c2cccc(C)c2C)CC1	?	?	0	?	?	11µM*	28*	-4	12	POLB valid=73*
Cc1c2cnn(CC(=O)Nc3c(F)c(F)cc(F)c3F)c(=O)c2c(C)n1Cc1ccc(F)cc1	nt	nt	nt	nt	nt	8.9µM*	25*	-33	-6	POLB valid=100*
COC(=O)c1sccc1-c1ccc(C(=O)Nc2cccc(Cl)c2)o1	?	?	-1	-29%	?	14µM*	18*	0	31
CCOc1ccccc1CNC(=O)C1CCN(c2nnc(C)c3c(C)n(-c4ccc(C)cc4)nc23)CC1	13%	-1%	1	-9%	?	7.1µM*!	?	-6	43
Cc1ccc(S(=O)(=O)N2CCCC2C(=O)OCc2ccco2)cc1 (stereo unspecified)	?	25µM*	nt	-44%	32µM*	20µM*	32*	-37	6	POLB valid=51*
O=S(=O)(c1ccc2oc(=S)[nH]c2c1)N1CCCCC1	4%	33%	?	-11%	-16%	-4%	nt	nt	nt
CCOC(=O)c1c(C)[nH]c(C)c1S(=O)(=O)N(C)CC(=O)Nc1cc(Cl)ccc1C	nt	17%	nt	-1%	-19%	1%	nt	nt	nt
C/C(=N/NC(=O)CSc1nc2ccccc2n1C)c1ccco1	-6%	-12%	0	-5%	-2%	14%	nt	nt	nt
CCOC(=O)CSc1nnc(-c2ccccc2)o1	-1%	?	-8	-37%	6%	46%	nt	nt	nt
N#Cc1nc(-c2ccc(COc3ccc(Cl)cc3)o2)oc1N1CCC(C(N)=O)CC1	nt	-1%	nt	-21%	-7%	?	nt	nt	nt
CCOC(=O)c1cc(-c2ccc([N+](=O)[O-])cc2)nc2c1c(=O)[nH]c(=O)n2Cc1ccccc1	-25%[11.6 µM]	?	-10	1%	45µM*	2.5µM*	14*	-16	23
COC(=O)[C@@H](Cc1c[nH]c2ccccc12)NCc1cccc(B(O)O)c1	0%	45%	-6	17%	-11%	nt	nt	nt	nt
O=C(CSCc1ccccc1Br)NNC(=S)NCc1ccco1	-17%	16%	5	-1%	-24%	3%	nt	nt	nt
C#CCn1c(=NC(=O)c2cccs2)sc2cccc(OC)c21	-20%	?	2	-12%	?	20µM*	32*	-9	43	POLB valid=77*

Screens (PubChem)
